About 83,000 compounds went through this panel and 20% of them were active in at least one assay; those are over-represented in the sample as a whole.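 Step 1: grow cells in 96-well plates. Step 2: add test compound at a single concentration. Step 3: incubate 48 h. Step 4: record percent growth.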 Calls of active or inactive are those of the source. The calls were made as follows: active = growth percent below 10; inactive = the rest.

In the first test the test system is IGROV1 ovarian. Description: NCI-60 one-dose screen, 48 h (100 = growth as untreated, 0 = no growth, -100 = all killed). The settings on record: 10 µM unless noted.
Turning to `O=S(=O)(NCCCNc1nccc(-c2[nH]c(-c3ccccc3)nc2-c2ccc(Cl)c(O)c2)n1)c1cccc2ccccc12`, the growth is 28.7% (inactive).
As to `Nc1ccccc1NC(=O)c1ccc(NC(=O)C/C=C/c2cccnc2)cc1`, the growth was 23.3% (inactive).
For `COc1cc(-c2nc(SCCC(C)C)nc(NNC(=O)c3ccncc3)c2C#N)cc(OC)c1OC`, the growth was 2.47% (active).
Turning to `O=C(NNc1nc2cc(F)c(F)cc2n2cccc12)c1cnccn1`, the growth was 19.5% (inactive).

The subject of the next test is OVCAR-3 ovarian. The description is as above. The settings on record: 10 µM unless noted.
Regarding `CN1CCN(Cc2ccc(NC(=O)c3cncc(C#Cc4cnc5ccc(OCC6(C)COC6)nn45)c3)cc2C(F)(F)F)CC1`, the growth was -74.5% (active).
Turning to `CC(=O)c1cc(C(=O)c2ccc(Br)cc2)n2cc(C)cc(C)c12`, the growth is 112% (inactive).
In the case of `COC(=O)C[Se]C(=O)Cc1c(C)n(C(=O)c2ccc(Cl)cc2)c2ccc(OC)cc12`, the growth was 44.7% (inactive).
Turning to `N#Cc1cccc(CN2CCC3=C(C2)C(=O)N(Cc2ccc(Cl)cc2)C2=NCCCN23)c1`, the growth was 23.3% (inactive).
In the case of `C=CCn1c(SCC(=O)Nc2ccc(C(=O)/C=C/c3ccc(C)cc3)cc2)nnc1-c1c[nH]c2ccccc12`, the growth was 99.4% (inactive).
On the same count and under the same terms, for `CCCn1cnc2c(c1=N)C(c1ccc(OC)cc1)c1sc3c(CC)cccc3c1O2` (centres undefined) the value was 6% (active); for `Cc1ccc(-c2cc3nc(C(Cl)Cl)nc(C)n3n2)cc1`, 104% (inactive); for `CCOC(=O)C(=O)CC(=O)N1C(=S)NC(=O)C1CC(C)C` (centres undefined), 112% (inactive).
Still for that read-out and setting: under `COc1ccc(-c2nc(C(Cl)Cl)nc3cc(-c4ccccc4)nn23)cc1` stands -33.9% (active); under `CNC(=O)c1cc(-c2ccc(NS(=O)(=O)c3ccc(C)cc3)cc2)nc2cccnc12`, 111% (inactive).

For the origin of these results see PubChem BioAssay (NCI).
